Measurements taken from PubChem BioAssay.
Active and inactive are the calls of the source. Unless noted, how the calls were made is not given here.

Columns and labels:
[1] = compound effects on lung adenocarcinoma cell viability – A549, calcein-AM fluorescence, 48 h, basal, profiling panel (AID 1162); conditions: higher = more signal; further: test concentration not given here
[2] = compound effects on differentiated 3T3-L1 adipocyte viability – cell-based, 3T3-L1 adipocytes, calcein-AM fluorescence, 48 h, basal, profiling panel (AID 1163); conditions: 3T3-L1 adipocytes viability, higher = more signal; further: test concentration not given here
[3] = compound effects on hepatocellular carcinoma cell viability – HepG2, calcein-AM fluorescence, 48 h, basal, profiling panel (AID 1164); conditions: higher = more signal; further: test concentration not given here
[4] = compound effects on multiple myeloma cell viability – MM1S, calcein-AM fluorescence, 48 h, basal, profiling panel (AID 1165); conditions: higher = more signal; further: test concentration not given here
[5] = calcein-AM signal in unstimulated myeloma cells – cell-based, calcein-AM fluorescence, 48 h, PK04 Diversity Set, profiling panel (AID 1166); conditions: RPMI8226 myeloma viability, higher = more signal;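 further: cells grown under basal conditions without added stimulus; test concentration not given here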
[6] = JC-1 mitochondrial signal, unstimulated HepG2 cells – cell-based, JC-1 fluorescence, 24 h, 100 nL compound, profiling panel (AID 1167); conditions: HepG2 mitochondrial potential, higher = more signal; further: test concentration not given here
[7] = JC-1 mitochondrial signal, unstimulated adipocytes – cell-based, JC-1 fluorescence, 3T3-L1 adipocytes, 24 h, 100 nL compound, profiling panel (AID 1168); conditions: JC-1 mitochondrial fluorescence, higher = more signal, called active from +8 up or from −8 down; further: test concentration not given here
[8] = JC-1 mitochondrial signal, unstimulated myeloma cells – cell-based, JC-1 fluorescence, RPMI8226, 24 h, 100 nL compound, profiling panel (AID 1169); conditions: JC-1 mitochondrial potential fluorescence, higher = more signal; further: test concentration not given here
[9] = JC-1 mitochondrial signal, unstimulated MM1S myeloma – cell-based, JC-1 fluorescence, 24 h, 100 nL compound, profiling panel (AID 1170); conditions: MM1S mitochondrial potential, higher = more signal; further: test concentration not given here
[10] = resazurin metabolic signal in A549 cells – cell-based, resazurin fluorescence, 24 h, PK04 Diversity Set, profiling panel (AID 1171); conditions: A549 viability, higher = more signal, called active from +8 up or from −8 down; further: test concentration not given here
[11] = resazurin metabolic signal in HepG2 cells – cell-based, resazurin fluorescence, 24 h, PK04 Diversity Set, profiling panel (AID 1172); conditions: HepG2 viability, higher = more signal; further: test concentration not given here
[12] = budding yeast growth changes without added modifier – OD600, strain BY4716, 24 h, basal condition, primary screen (AID 1173); conditions: S. cerevisiae BY4716 growth, OD600, 24 h; higher = more signal, called active from +8 up or from −8 down
[13] = viability profiling in MM1S myeloma cells – cell-based, resazurin fluorescence, basal, 24 h, PK04 Diversity Set, profiling panel (AID 1174); conditions: higher = more signal, called active from +8 up or from −8 down; further: test concentration not given here
[14] = molecular target: Dihydroorotate dehydrogenase (quinone), mitochondrial (Plasmodium falciparum (isolate 3D7)) (UniProt Q08210); assay: inhibition of P. falciparum DHODH – biochemical, C-terminal His tag, absorbance 600 nm, primary screen (AID 1175); conditions: PfDHODH enzyme, DCIP absorbance 600 nm; higher = more signal, called active from +8 up or from −8 down;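 further: recombinant parasite enzyme with a five histidine tag at its C terminus; test concentration not given here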
[15] = inhibition of PAO1 biofilm formation – strain PAO1, LB-PBS medium, absorbance 600 nm, primary screen (AID 1176); further: test concentration not given here; conditions: P. aeruginosa PAO1 growth/biofilm, A600, 12 h; higher = more signal
[16] = growth modulation of vineyard yeast isolate – strain RM11-1a, OD600, basal, 24 h, primary screen (AID 1177);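 further: cultures grown under basal conditions with no added stressor; test concentration not given here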; conditions: S. cerevisiae RM11-1a growth, OD600, 24 h; higher = more signal, called active from +8 up or from −8 down
[17] = growth of efflux-deficient E. coli DRC39 – strain DRC39, OD650, 24 h, E. coli filamentation inducers, primary screen (AID 1178);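 further: growth measured as culture turbidity by optical density at 650 nm; test concentration not given here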; conditions: E. coli DRC39 acrAB, higher = more signal, called active from +8 up or from −8 down
[18] = growth of efflux-deficient E. coli DRC39 – strain DRC39, OD650, 48 h, E. coli filamentation inducers, primary screen (AID 1179);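 further: screen aims at cell division blockers that make cells filament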; conditions: E. coli DRC39 delta-acrAB growth, higher = more signal, called active from +8 up or from −8 down
[19] = viability profiling in RPMI8226 myeloma cells – cell-based, resazurin fluorescence, basal, 24 h, PK04 Diversity Set, profiling panel (AID 1180); conditions: higher = more signal;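 further: RPMI8826 multiple myeloma cell line at 5000 cells per well; test concentration not given here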
[20] = molecular target: E3 ubiquitin-protein ligase XIAP (Homo sapiens) (UniProt P98170); assay: small molecules binding XIAP protein – biophysical, small-molecule microarray, fluorescence 635 nm, primary screen (AID 1181); conditions: higher = more signal;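 further: score merges 667 nm emission and signal to noise over triplicate slides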
E3 ubiquitin-protein ligase XIAP (Homo sapiens), sequence (P98170 whole entry, looked up): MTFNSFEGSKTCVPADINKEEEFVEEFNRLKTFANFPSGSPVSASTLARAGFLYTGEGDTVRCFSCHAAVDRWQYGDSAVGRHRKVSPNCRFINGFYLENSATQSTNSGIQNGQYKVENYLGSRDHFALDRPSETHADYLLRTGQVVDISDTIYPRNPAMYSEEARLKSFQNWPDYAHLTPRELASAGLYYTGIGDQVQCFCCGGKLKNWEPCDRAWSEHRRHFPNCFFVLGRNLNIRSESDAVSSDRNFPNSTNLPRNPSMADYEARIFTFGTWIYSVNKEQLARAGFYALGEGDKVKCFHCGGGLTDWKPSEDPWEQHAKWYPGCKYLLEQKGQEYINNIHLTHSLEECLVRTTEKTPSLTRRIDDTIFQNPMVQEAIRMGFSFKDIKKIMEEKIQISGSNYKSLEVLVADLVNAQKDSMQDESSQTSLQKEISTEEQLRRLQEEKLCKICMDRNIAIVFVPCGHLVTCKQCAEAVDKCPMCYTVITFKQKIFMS

Dihydroorotate dehydrogenase (quinone), mitochondrial (Plasmodium falciparum (isolate 3D7)), sequence (Q08210 whole entry, looked up): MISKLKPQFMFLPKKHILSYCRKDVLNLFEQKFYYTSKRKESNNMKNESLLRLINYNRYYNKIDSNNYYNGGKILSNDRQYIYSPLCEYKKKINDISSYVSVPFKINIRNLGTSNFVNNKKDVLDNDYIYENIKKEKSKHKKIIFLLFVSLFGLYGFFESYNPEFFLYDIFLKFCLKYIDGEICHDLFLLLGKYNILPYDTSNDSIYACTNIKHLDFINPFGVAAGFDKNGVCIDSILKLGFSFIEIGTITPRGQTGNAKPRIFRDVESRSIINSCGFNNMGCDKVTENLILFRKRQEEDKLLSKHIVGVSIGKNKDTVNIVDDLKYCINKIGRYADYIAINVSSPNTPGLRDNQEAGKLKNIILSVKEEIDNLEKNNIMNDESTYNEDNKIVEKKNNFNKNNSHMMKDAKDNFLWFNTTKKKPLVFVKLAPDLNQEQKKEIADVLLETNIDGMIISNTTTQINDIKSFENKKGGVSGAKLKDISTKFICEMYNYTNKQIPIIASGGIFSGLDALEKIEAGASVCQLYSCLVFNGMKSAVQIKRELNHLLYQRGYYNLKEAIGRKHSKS

Row | SMILES | z-score [1] | z-score [2] | z-score [3] | z-score [4] | z-score [5] | z-score [6] | z-score [7] | z-score [8] | z-score [9] | z-score [10] | z-score [11] | z-score [12] | z-score [13] | composite z-score [14] | z-score [15] | z-score [16] | z-score [17] | z-score [18] | z-score [19] | composite z-score [20]
1 | O=C1OCCC=C[C@H]2OC34C=CCN(Cn5nnc6ccccc65)C(=O)[C@H]3N(CCCO)C(=O)[C@@H]4C12 (stereo not given in full) | 0.213 | 1.03 | -1.1 | 0.114 | -1.04 | -0.746 | 0.147 (inactive) | 0.057 | 0.251 | -0.618 (inactive) | -0.614 | -0.63 (inactive) | 0.157 (inactive) | -0.535 (inactive) | -0.441 (inactive) | 0.227 (inactive) | -1.13 (inactive) | -0.951 (inactive) | -0.997 | -0.0351
2 | CC(C)(C)OC(=O)COc1cccc(C(=O)CCN2CCOCC2)c1 | 1.06 | 0.477 | -0.0751 | -3.27 | -4.4 | -1.01 | -0.0351 (inactive) | -0.885 | -2.04 | 1.5 (inactive) | 0.454 | -10.3 (active) | -0.971 (inactive) | -3.31 (inactive) | -1.03 (inactive) | -0.616 (inactive) | 0.215 (inactive) | 0.0359 (inactive) | -3.51 | -0.203
3 | CCCC[C@@H](O)C1=C(COC)C[C@H]2C(=O)N(Cc3ccccc3)C(=O)[C@H]2[C@H]1CO | 0.449 | -1 | 1.35 | 0.887 | 0.105 | -0.0934 | 0.0385 (inactive) | -0.851 | -1.35 | 0.0943 (inactive) | 0.111 | -1.22 (inactive) | -1.61 (inactive) | -0.401 (inactive) | -0.496 (inactive) | 0.643 (inactive) | 0.418 (inactive) | 0.722 (inactive) | 0.126 | -0.0525
4 | CCCCCCCCCCC(O)C1C=CC2C(=O)N(c3ccccc3)C(=O)C2N1Nc1ccc(C#N)cc1 (stereo not given) | -2.09 | 0.0958 | -4.9 | -3.73 | -4.13 | -3.28 | -0.15 (inactive) | -0.939 | -0.469 | -0.186 (inactive) | -2.08 | 1.18 (inactive) | -0.653 (inactive) | 0.481 (inactive) | 0.571 (inactive) | 1.25 (inactive) | -0.275 (inactive) | 0.598 (inactive) | -2.09 | 1.38
5 | C=CCN1Cc2ccccc2[C@@H]2OC(c3ccc(OCCCO)cc3)=N[C@]2(CC=C)C1=O | -0.546 | 1.44 | 0.274 | -2.62 | -2.83 | 0.752 | 0.0517 (inactive) | -1.09 | 0.278 | 0.0576 (inactive) | 0.151 | -1.94 (inactive) | 0.0504 (inactive) | -0.0817 (inactive) | 0.314 (inactive) | -0.0316 (inactive) | 0.997 (inactive) | 0.64 (inactive) | -0.747 | 0.247
6 | CCCCNC(=O)c1ccc(C#CC(C)(C)C)c(OC(C)=O)c1 | 0.3 | 1.75 | -0.835 | 0.13 | -1.37 | -0.75 | -0.103 (inactive) | -0.284 | -0.221 | -0.654 (inactive) | 0.111 | -2.59 (inactive) | 0.611 (inactive) | -1.14 (inactive) | -0.517 (inactive) | 0.516 (inactive) | 1.27 (inactive) | 0.256 (inactive) | 0.116 | -0.283
7 | COC(=O)C1=CC(CCCO)=CC(c2ccc(CN3CCCC3)cc2)N(Cc2cccc(OC(F)(F)F)c2)C=C1C(=O)OC (stereo not given) | 0.589 | -0.0684 | 1.34 | 1.04 | -0.413 | 3.57 | 0.395 (inactive) | 0.121 | 0.593 | -1.16 (inactive) | -0.721 | -1.54 (inactive) | -0.728 (inactive) | -2.65 (inactive) | -0.407 (inactive) | -0.287 (inactive) | 0.509 (inactive) | 0.701 (inactive) | -0.529 | 0.166
8 | [N-]=[N+]=NCc1ccccc1[C@H]1OC(c2ccc(OCCCO)cc2)=N[C@@]1(Cc1ccccc1N=[N+]=[N-])C(=O)NCC(O)CO (stereo not given in full) | -0.471 | 0.517 | -0.353 | -3.22 | -3.36 | -0.504 | -0.618 (inactive) | -0.962 | -0.934 | 0.286 (inactive) | -0.144 | -1.39 (inactive) | -0.898 (inactive) | -0.407 (inactive) | 0.758 (inactive) | 0.313 (inactive) | -0.0245 (inactive) | -0.188 (inactive) | -1.06 | 0.133
9 | CCOC(=O)C[C@H]1[C@H](OC(=O)c2ccccc2-c2ccccc2)[C@@H](NC(=O)c2ccc3ccccc3n2)c2cc(OCCCO)ccc2N1C(=O)Cc1ccc(OC)cc1 | 0.278 | 0.054 | 0.266 | 0.0554 | -0.826 | 0.972 | -0.363 (inactive) | -0.209 | -0.112 | 0.0225 (inactive) | -0.271 | 0.64 (inactive) | -0.343 (inactive) | 0.315 (inactive) | 0.413 (inactive) | -0.384 (inactive) | -0.42 (inactive) | -0.281 (inactive) | -0.0052 | -0.408
10 | COCCOC(=O)N1C(=O)[C@@]2(c3cc(C#CCCO)ccc31)[C@H](c1ccc(OCCO)cc1)N1[C@H](c3ccccc3)[C@H](c3ccccc3)OC(=O)[C@H]1[C@@H]2C(=O)Nc1nc2ccccc2s1 | -0.255 | 0.561 | 0.779 | -0.981 | -0.0413 | -3.68 | -1.38 (inactive) | -0.78 | -1.81 | -0.5 (inactive) | 0.32 | 1.9 (inactive) | -0.344 (inactive) | -0.719 (inactive) | 1.56 (inactive) | 2.38 (inactive) | -0.0627 (inactive) | 0.0759 (inactive) | -0.687 | -0.124
